Inconclusive results are not listed. The source made the active and inactive calls. Calls come from the whole dose curve; as a rule, active = well fitted curve in the direction sought with a large enough effect; inconclusive = small, poorly fitted or top-dose-only effect, or another doubt; inactive = no such curve, though single readings can be large; an effect the other way counts as inactive or inconclusive.

Test [1] is described as follows: qHTS Screen of the MIPE 4.0 Collection Against Ewings Sarcoma (TC32) (AID 1259256). Note: nearly all actives have a fitted effect of over 45% in size. The method, boiled down: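 Dose series incubated 48 h with cells in RPMI plus 5% FBS, glutamine and penicillin/streptomycin; cell viability then quantified via CellTiter-Glo.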
Test [2] is described as follows: P-glycoprotein substrates identified in KB-8-5-11 adenocarcinoma cell line, qHTS therapeutic library screen (AID 1346987). Note: nearly all actives have a fitted effect of over 65% in size. The method, boiled down: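 P-gp-mediated resistance screen: KB-8-5-11 cells treated 72 h with compounds in dose-response. CellTiter-Glo viability.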
A general note: Quantitative high-throughput screening tests each substance at several concentrations.

A short description of test [3]: qHTS of pediatric cancer cell lines to identify multiple opportunities for drug repurposing: Primary screen for A673 cells (AID 1347092). Note: nearly all actives have a fitted effect of over 45% in size. The method, boiled down: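 Titration-based qHTS on A673 cells: MIPE compounds spanned 11 points (0.78 nM to 46 µM final), NPC compounds 8 points (0.59 nM to 46 µM final). Viability after 48 h was measured by ATP luminescence.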

Test [4] can be described thus: qHTS of pediatric cancer cell lines to identify multiple opportunities for drug repurposing: Primary screen for SK-N-MC cells (AID 1347093). A digest of the protocol: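 Metabolically active cells were quantified by ATP-dependent luminescence (CellTiter-Glo, 15 min at room temperature) following 48 h treatment. Cells had been plated at 500-1,000 per well and settled for 5 h beforehand.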

Test [5] can be described thus: qHTS of pediatric cancer cell lines to identify multiple opportunities for drug repurposing: Primary screen for BT-37 cells (AID 1347094). A digest of the protocol:
(§1)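 Plated cells (500-1,000 per well, growth media) were allowed to settle for 5 hours, treated with compound dilutions for 48 hours, then lysed with CellTiter-Glo for 15 min at room temperature before luminescence reading.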

Test [6] can be described thus: qHTS of pediatric cancer cell lines to identify multiple opportunities for drug repurposing: Primary screen for Saos-2 cells (AID 1347097). Note: nearly all actives have a fitted effect of over 40% in size. A digest of the protocol:
as §1

Test [7] can be described thus: qHTS of pediatric cancer cell lines to identify multiple opportunities for drug repurposing: Primary screen for SK-N-SH cells (AID 1347098). Note: nearly all actives have a fitted effect of over 65% in size. A digest of the protocol: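 Cells (500-1,000/well) rested 5 h, then received compounds for 48 h; metabolically active cells were measured by CellTiter-Glo luminescence. Final concentrations spanned up to 46 µM (MIPE, 11-point) or 0.59 nM-46 µM (NPC, 8-point) in primary screens, 11-point in follow-ups.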

A short description of test [8]: qHTS of pediatric cancer cell lines to identify multiple opportunities for drug repurposing: Primary screen for NB1643 cells (AID 1347099). Note: nearly all actives have a fitted effect of over 50% in size. A digest of the protocol: as §1
The nature of test [9]: qHTS of pediatric cancer cell lines to identify multiple opportunities for drug repurposing: Primary screen for LAN-5 cells (AID 1347100). A digest of the protocol:
(§2)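 Viability after 48 h compound treatment at 37C, 500-1,000 cells/well, read as ATP luminescence with CellTiter-Glo. Primary screens used 11-point (MIPE, 0.78 nM-46 µM) or 8-point (NPC, 0.59 nM-46 µM) final concentrations; follow-up screens used 11-point dilutions.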

The nature of test [10]: qHTS of pediatric cancer cell lines to identify multiple opportunities for drug repurposing: Primary screen for SJ-GBM2 cells (AID 1347091). The method, boiled down:
(§3)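 Viability measured as metabolically active cells via CellTiter-Glo luminescence following 48 hours of compound exposure, 11-point dilutions in confirmatory testing. 500-1,000 cells/well plated 5 hours before dosing; controls were DMSO and 2.3 µM bortezomib.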

The nature of test [11]: qHTS of pediatric cancer cell lines to identify multiple opportunities for drug repurposing: Primary screen for NB-EBc1 cells (AID 1347095). The method, boiled down: as §1
The nature of test [12]: qHTS of pediatric cancer cell lines to identify multiple opportunities for drug repurposing: Primary screen for U-2 OS cells (AID 1347096). Note: nearly all actives have a fitted effect of over 50% in size. The method, boiled down: as §2
Test [13] can be described thus: qHTS of pediatric cancer cell lines to identify multiple opportunities for drug repurposing: Primary screen for TC32 cells (AID 1347089). Note: nearly all actives have a fitted effect of over 60% in size. A digest of the protocol: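 A viability screen of TC32 cells was run over 48 h, with primary MIPE doses spanning 0.78 nM–46 µM and NPC doses 0.59 nM–46 µM. ATP luminescence (CellTiter-Glo) served as the read-out.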
The nature of test [14]: NS1 protein of Zika virus - qHTS assay to identify small molecule inhibitors in human HEK 293 cells (AID 1347053). Note: nearly all actives have a fitted effect of over 55% in size. A digest of the protocol: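 Following 20 h seeding, HEK 293 cells took compound, then 1 h later ZIKV MR766 (MOI = 0.5). Incubation ran 24 h at 37 C before TR-FRET detection of NS1; a drop in signal indicates inhibition.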
Test [15] is described as follows: qHTS of pediatric cancer cell lines to identify multiple opportunities for drug repurposing: Primary screen for DAOY cells (AID 1347090). Note: nearly all actives have a fitted effect of over 55% in size. A digest of the protocol:
as §3
Potency is the fitted concentration of half-maximal effect.

For `C=CC(=O)Nc1cc(NC(=O)c2ccc(C)c(NC(=O)c3ccno3)c2)cc(C(F)(F)F)c1`, the Potency in test [1] was 23.5 µM (active); in test [3], 14.8 µM (active); in test [4], 10.5 µM (active); in test [5] it was 27.3 µM (active); in test [6], 18.7 µM (active); in [7], 24.1 µM (active). The Potency in test [8] was 18.7 µM (active); in test [9], 16.6 µM (active). The Potency result in test [2] was “inactive”.
For the compound `NC(=O)Nc1cc(-c2ccc(CN3CCOCC3)cc2)sc1C(N)=O`, the Potency is 0.187 µM (active) in test [1]; 1.48 µM (active) in test [2]; 0.059 µM (active) in test [10]; 5.9 µM (active) in test [3]; 0.105 µM (active) in test [4]; 21.7 µM (active) in [5]. The Potency in [11] was 0.235 µM (active); in test [12], 18.7 µM (active); in test [6], 2.35 µM (active); in [7], 1.36 µM (active); in test [8], 0.0296 µM (active); in test [9] it was 0.0332 µM (active).
Turning to `c1ccc(CNc2nc(NCc3ccccc3)c3ccccc3n2)cc1`, the Potency is 23.5 µM (active) in test [1]; 20.9 µM (active) in test [2]; 4.69 µM (active) in test [3]; 11.8 µM (active) in test [4]; 23.5 µM (active) in test [11]; 18.7 µM (active) in test [6]. The Potency in [7] was 6.81 µM (active); in test [8] it was 18.7 µM (active); in test [9], 20.9 µM (active). Also, in test [13], the Potency entry was “inactive”.
For `CN(CC(=O)N(Cc1ccc(C2CCCCC2)cc1)c1ccc(C(=O)O)c(O)c1)S(=O)(=O)c1c(F)c(F)c(F)c(F)c1F`, the Potency in test [1] is 6.62 µM (active); in test [10], 11.8 µM (active); in test [3], 9.35 µM (active); in test [4], 1.48 µM (active); in [5] it was 17.2 µM (active); in test [11], 26.4 µM (active). Also, the Potency in test [6] was 16.6 µM (active); in test [7], 21.5 µM (active); in test [8] it was 20.9 µM (active); in [9], 23.5 µM (active). Also, the Potency entry in test [2] and in test [13] was “inactive” in each case.
With `CN1CCCN(C(=O)c2cccc(-c3ccc(C=C4C(=O)Nc5ccc(Cl)cc54)o3)c2)CC1`, the Potency is 18.7 µM (active) in test [1]; 16.6 µM (active) in [2]; 16.6 µM (active) in test [10]; 18.7 µM (active) in test [3]; 14.8 µM (active) in [4]; 6.85 µM (active) in test [5]. The Potency in [11] is 3.32 µM (active); in test [6], 23.5 µM (active); in test [8] it was 5.9 µM (active); in test [9] it was 2.09 µM (active).
Consider `O=C(Nc1cccc(Nc2ncc(Br)c(NCCc3cnc[nH]3)n2)c1)N1CCCC1`, for which the Potency in [1] was 0.296 µM (active); in test [14], 10.5 µM (active); in [13], 0.93 µM (active); in test [15], 18.7 µM (active); in [10], 5.9 µM (active); in [4] it was 0.332 µM (active). The Potency in [5] is 21.7 µM (active); in test [6], 1.05 µM (active); in [7], 13.6 µM (active); in test [9], 0.118 µM (active). Also, in test [12], the Potency result is “inactive”.
As for `COc1cc(CCc2cc(NC(=O)c3ccc(N4C[C@@H](C)N[C@@H](C)C4)cc3)n[nH]2)cc(OC)c1`, the Potency in test [1] was 13.2 µM (active); in [10] it was 13.2 µM (active); in [3], 14.8 µM (active); in test [5], 27.3 µM (active); in [11], 14.8 µM (active); in test [12], 23.5 µM (active). The figures for the Potency in test [6], in test [7] and in test [9] were 5.9 µM (active), 6.07 µM (active) and 4.18 µM (active), respectively.
On to `C[N+](C)([O-])CCNc1ccc(NCC[N+](C)(C)[O-])c2c1C(=O)c1c(O)ccc(O)c1C2=O`, for which the Potency result in [1], in test [14], in [15], in test [10], in test [5] and in [12] was “inactive” in each case. Besides, the Potency entry in test [6] is “inactive”. Further, the Potency in test [13] is 5.23 µM (active).
As to `CCN(CC)CCCCNc1ncc2c(n1)N(C)C(=O)N(c1c(Cl)c(OC)cc(OC)c1Cl)C2`, the Potency is 20.9 µM (active) in test [1]; 23.4 µM (active) in test [13]; 18.7 µM (active) in test [3]; 13.2 µM (active) in test [4]; 16.6 µM (active) in [8]; 20.9 µM (active) in test [9]. The Potency result in test [12] and in test [6] was “inactive” throughout.
Regarding `N=c1ccn2c(n1)O[C@H]1[C@@H](O)[C@@H](CO)O[C@H]12`, the Potency in [1] was 0.372 µM (active); in test [3], 0.372 µM (active); in [4] it was 11.8 µM (active); in test [5], 0.611 µM (active); in [11], 11.8 µM (active); in test [8], 9.35 µM (active). Moreover, the Potency in [9] was 3.32 µM (active). The Potency result in test [14], in [12] and in [6] was “inactive” throughout.
In the case of `NS(=O)(=O)OC[C@@H]1C[C@@H](n2ccc3c(N[C@H]4CCc5ccccc54)ncnc32)C[C@H]1O`, the Potency in [1] is 0.148 µM (active); in test [13], 1.65 µM (active); in test [15], 0.59 µM (active); in test [10] it was 0.296 µM (active); in test [3], 0.148 µM (active); in test [4], 0.0935 µM (active). The figures for the Potency in [11], in test [8] and in test [9] were 0.132 µM (active), 6.62 µM (active) and 0.833 µM (active), respectively. In addition, the Potency result in test [14] and in test [7] was “inactive” each time.

The values are drawn from PubChem BioAssay (NCATS).
